KB-V1 cytotox – KB-V1 MDR subline cytotoxicity; KB-V1 MDR cells viability, CellTiter-Glo, 72 h; Potency, µM (highest dose often 46.1 µM), actives largely listed as cytotoxic; 400,000 compounds, 3.4% hits; note: nearly all actives have a fitted effect of over 60% in size
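Drug-selected KB-V1 cells, grown in DMEM lacking phenol red with 10% FBS, receive compound titrations; after three days at 37 degrees C, surviving cell ATP is quantified by CellTiter-Glo luminescence and responses normalized and curve-fitted.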
HT1080NT lethal – kills 2HG-producing HT-1080-NT fibrosarcoma cells. 360,000 compounds, 1.6% hits. Potency, µM (top dose mostly 46.1 µM), for inactives: top-dose activity, negative = less viability, hits mostly cytotoxic. AID 686970. HT-1080-NT fibrosarcoma viability, CellTiter-Glo ATP luminescence, 48 h;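 note: NT is the 2HG producing partner of a matched IDH1 knockdown line; 0% = DMSO-treated cells and -100% = media-only wells without cells; nearly all actives have a fitted effect of over 55% in size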
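Compounds were tested in concentration-response format on HT-1080-NT cells for 48 hours at 37 degrees C. Cell viability came from CellTiter-Glo luminescence; curves were classified by r2, response magnitude and activity.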
DT40 TDP1 CPT – DT40-hTDP1 cell growth loss with CPT; 420,000 compounds, 12% hits; chicken DT40 Tdp1-/-;hTDP1 cells + 20 nM CPT, ATP luminescence, 48 h; Potency, µM (highest dose often 46.2 µM), for the others: at the top dose activity change, negative = growth inhibition, actives largely listed as inhibitors; note: nearly all actives have a fitted effect of over 55% in size
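Chicken DT40 Tdp1-/- cells complemented with human TDP1, 400 cells/well, exposed to compounds plus 20 nM camptothecin for at least 48 h at 37 C; viability read as ATP content by CellTiter-Glo luminescence.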
HT1080 IDH1KD tx – toxicity to HT-1080 IDH1 knockdown cells (counter line) | Potency, µM (top dose mostly 46.1 µM), without a hit: at the top dose activity, negative = toxicity, actives largely listed as cytotoxic | 360,000 compounds, 2% hits | HT-1080 IDH1 knockdown viability, ATP luminescence, 48 h;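 note: 0% = DMSO wells and -100% = cell-free medium wells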
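Assay cells: HT-1080 with IDH1 knockdown, 750 per well, RPMI/5% FBS. Exposure: 48 h at 37 °C following 2 h pre-incubation. Read: CellTiter-Glo luminescence; fitted concentration-response, curve class assigned.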
TDP1 cell noCPT – qHTS for Inhibitors of human tyrosyl-DNA phosphodiesterase 1 (TDP1): qHTS in cells in absence of CPT | DT40 Tdp1-/- hTDP1 cells, no CPT, ATP luminescence, 48 h | Potency, µM (doses to about 46.2 µM), for the others: top-dose activity change, negative = growth inhibition, hits mostly inhibitors | 420,000 compounds, 15% hits | AID 686978, 2013; note: nearly all actives have a fitted effect of over 55% in size
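Stably hTDP1-transfected Tdp1-null chicken DT40 cells were treated with library compounds minus camptothecin and grown for at least 48 hr at 37 °C, after which cellular ATP was quantified by luminescence.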
KB-3-1 tox – kills parental KB-3-1 adenocarcinoma cells; KB-3-1 viability, CellTiter-Glo ATP luminescence, 72 h; Potency, µM (top dose mostly 46.1 µM), most hits filed as cytotoxic; 400,000 compounds, 1.4% hits; AID 1347075; note: nearly all actives have a fitted effect of over 60% in size
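Parental KB-3-1 viability, qHTS format: 72 h compound exposure, 37 °C; CellTiter-Glo; media-only wells and DMSO plates as controls; concentration-effect fits on corrected data.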
Starred values were filed as active, the others as inactive; i = inactive; ? = inconclusive; / = not tested or not shown. This is a sample that favours compounds with a hit; in the whole collection about 19% have one here. Calls come from the whole dose curve; as a rule, active = well fitted curve in the direction sought with a large enough effect; inconclusive = small, poorly fitted or top-dose-only effect, or another doubt; inactive = no such curve, though single readings can be large; an effect the other way counts as inactive or inconclusive. Unless noted, % is set by controls: 0 for no effect and ±100 for the full control effect; potency is the fitted concentration of half-maximal effect.

SMILES	KB-V1 cytotox	HT1080NT lethal	DT40 TDP1 CPT	HT1080 IDH1KD tx	TDP1 cell noCPT	KB-3-1 tox
CCc1cccc(C)c1NC(=O)c1cc(S(=O)(=O)N2CCCCCC2)cn1C	i	/	?	/	?	i
CCCn1c(-c2ccc(OC)cc2)nc2ccccc21	18.4µM*	-16.8%	2.59µM*	?	3.66µM*	?
O=C(OCC(=O)N(C1CCCCC1)C1CCCCC1)c1ccc(Cl)nc1	i	-3.6%	-4.6%	-3.9%	5.4%	i
COc1ccccc1-c1nn(Cc2ccccc2)cc1C(=O)NCC(c1ccco1)N1CCCC1 (stereo not drawn)	i	27.8%	?	2.5%	0.0%	i
CCC1(c2ccc(F)cc2)NC(=O)N(CC(=O)N2CCN(S(=O)(=O)c3ccc(C)cc3C)CC2)C1=O (stereo not drawn)	i	-23.2%	?	-0.1%	?	?
CCCCN(CC)S(=O)(=O)c1ccc(C(=O)N=c2sc3cc(NC(C)=O)ccc3n2C)cc1	i	12.8%	8.2µM*	23.2%	16.4µM*	?
COC(=O)CSC1=NS(=O)(=O)c2ccccc21	i	-0.8%	1.46µM*	?	2.31µM*	i
CCOc1ccc2nc(SCC(=O)N3CCN(C(=O)c4ccco4)CC3)sc2c1	i	-1.4%	?	-7.6%	11.6µM*	i
CCc1nnc(NC(=O)c2cccc(S(=O)(=O)N3CCc4ccccc43)c2)s1	i	2.9%	2.5%	7.7%	-21.8%	i
COc1ccccc1Oc1ccc(-c2cnc3ccccc3n2)cc1[N+](=O)[O-]	?	?	23.1µM*	?	7.31µM*	i
COc1ccc(NC(=O)COC(=O)c2ccc(S(=O)(=O)N(C)c3ccccc3OC)cc2)cc1OC	i	0.9%	-1.1%	5.4%	-12.1%	i
Cc1cccc(-n2c(SCc3nc(-c4ccccc4C)no3)nnc2-c2ccccc2)c1	i	/	0.0%	/	?	i
CO[C@H]1C=CO[C@@]2(C)Oc3c(C)c(O)c4c(O)c(c5c(nc6cc(C)ccn65)c4c3C2=O)NC(=O)/C(C)=C\C=C[C@H](C)[C@H](O)[C@@H](C)[C@@H](O)[C@@H](C)[C@H](OC(C)=O)[C@@H]1C	/	/	?	/	13.3µM*	/
Cc1cc(Cl)cc(Cl)c1OCCCCN(C)C	i	-22.0%	?	?	18.4µM*	i
Cc1ccc(C2C(/C=C3/SC(=S)NC3=O)=C(c3cccs3)Oc3ccccc32)cc1 (stereo not drawn)	i	?	-23.3%	?	?	i
CCc1ccc(CN2C(=O)CCC2(C)C(=O)NC2CCCC2)cc1 (stereo not drawn)	20.6µM*	4.4%	?	4.7%	?	i
CC(C)COc1ccc(C(=O)N(Cc2cccc(F)c2)C2CCS(=O)(=O)C2)cc1 (stereo not drawn)	i	/	20.6µM*	/	?	i
CCOc1ccc(CNC(=O)c2cc3oc4ccccc4c3n2C)cc1	?	-3.0%	?	-25.5%	?	?
O=C(COc1ccccc1-c1nc(-c2ccccc2)no1)Nc1ccccc1[N+](=O)[O-]	i	/	8.6%	/	-5.3%	i
CC(=O)/C(=N/Nc1ccccc1)N1CCOCC1	i	5.01µM*	-17.3%	-16.1%	-5.4%	i

From PubChem BioAssay
